A selection: hits, their analogues and other compounds. The true share with any hit is near 11%.
JMJD2A Tudor: JMJD2A Tudor domain (human) inhibition. O75164. AlphaScreen JMJD2A-Tudor / H3K4me3 peptide binding. Potency, µM (series often up to 114 µM), for the others: at the highest dose activity change, negative = inhibition, usual class: inhibitors. actives 4.4% (n = 390,000). AID 504339; also: % is scaled to controls: 0 for no effect and ±100 for the full control effect; nearly all actives have a fitted effect of over 50% in size
Target sequence (O75164 whole entry, looked up, the tested form may be a part): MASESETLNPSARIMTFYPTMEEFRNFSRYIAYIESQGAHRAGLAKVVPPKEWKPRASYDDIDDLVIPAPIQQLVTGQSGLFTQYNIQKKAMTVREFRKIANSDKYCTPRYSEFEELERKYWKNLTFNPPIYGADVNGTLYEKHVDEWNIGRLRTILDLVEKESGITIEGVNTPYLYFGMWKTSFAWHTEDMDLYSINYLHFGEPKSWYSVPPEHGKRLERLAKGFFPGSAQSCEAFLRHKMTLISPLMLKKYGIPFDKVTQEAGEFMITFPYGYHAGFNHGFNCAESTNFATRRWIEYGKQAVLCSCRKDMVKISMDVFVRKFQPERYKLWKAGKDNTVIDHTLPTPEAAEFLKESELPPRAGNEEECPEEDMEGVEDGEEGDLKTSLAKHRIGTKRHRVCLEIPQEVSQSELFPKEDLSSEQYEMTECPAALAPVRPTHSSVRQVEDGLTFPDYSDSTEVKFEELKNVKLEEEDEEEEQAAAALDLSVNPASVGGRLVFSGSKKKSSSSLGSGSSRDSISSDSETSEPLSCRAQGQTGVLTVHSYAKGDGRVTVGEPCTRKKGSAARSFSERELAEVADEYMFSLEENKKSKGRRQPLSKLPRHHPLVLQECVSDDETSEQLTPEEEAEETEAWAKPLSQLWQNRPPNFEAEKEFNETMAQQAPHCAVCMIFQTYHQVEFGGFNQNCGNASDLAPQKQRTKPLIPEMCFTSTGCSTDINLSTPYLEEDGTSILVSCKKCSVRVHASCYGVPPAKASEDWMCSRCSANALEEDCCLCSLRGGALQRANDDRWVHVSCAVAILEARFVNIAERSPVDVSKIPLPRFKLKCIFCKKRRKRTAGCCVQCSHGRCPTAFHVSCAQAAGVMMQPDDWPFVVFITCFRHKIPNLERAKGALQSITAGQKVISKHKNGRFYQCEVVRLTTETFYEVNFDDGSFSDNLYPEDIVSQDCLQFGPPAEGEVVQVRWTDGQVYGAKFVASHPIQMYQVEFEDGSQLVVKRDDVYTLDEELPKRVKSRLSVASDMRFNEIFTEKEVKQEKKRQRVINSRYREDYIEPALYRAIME
L3MBTL1 block: blocks human L3MBTL1 | Q9Y468 | actives 0.66% (n = 230,000) | Potency, µM (doses to about 57.1 µM), for the others: at the top dose activity, negative = inhibition, most hits filed as inhibitors | AlphaScreen L3MBTL1–H3K9me1 peptide binding | AID 485360; also: % is scaled to controls: 0 for no effect and ±100 for the full control effect; nearly all actives have a fitted effect of over 60% in size
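Read-out is AlphaScreen signal from streptavidin donor and nickel chelate acceptor beads (10 ug/mL final each) bridging L3MBTL1 (50 nM) and biotinylated K9-monomethylated H3(1-15) peptide (75 nM), after 30 min compound exposure at room temperature.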
G9a block: G9a (human) methyltransferase inhibition. actives 8.8% (n = 350,000). AID 504332. Potency, µM (titrated, usually from 102 µM), for the others: at the highest dose activity, negative = inhibition, most hits filed as inhibitors. Q96KQ7. G9a H3K9 monomethylation, AlphaScreen, 2 h; also: % is scaled to controls: 0 for no effect and ±100 for the full control effect; nearly all actives have a fitted effect of over 75% in size
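Compounds were preincubated with 20 nM G9a for 15 min, after which biotinylated H3K9 peptide (500 nM) and SAM (20 uM) started a 2 h room-temperature reaction. Monomethylated product was quantified by antibody-based AlphaScreen chemiluminescence.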
BAZ2B inh: blocks human BAZ2B; Potency, µM (top dose mostly 114 µM), for inactives: at the top dose activity change, negative = inhibition, actives largely listed as inhibitors; Q9UIF8; AlphaScreen BAZ2B-H3K14Ac peptide displacement; actives 4.4% (n = 360,000); also: % is scaled to controls: 0 for no effect and ±100 for the full control effect; nearly all actives have a fitted effect of over 60% in size
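In this displacement format the biotinylated H3(5-23) peptide acetylated at Lys14 serves as ligand at 50 nM, with BAZ2B at 50 nM in PBS pH 7.4 containing 0.01% Tween-20. Donor and acceptor beads are 10 ug/mL final.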
HP1b binding inh: blocks HP1-beta chromodomain binding to methylated histone tails. P83916. AlphaScreen HP1-beta / biotin-H3K9me3 peptide binding. Potency, µM (top dose mostly 114 µM), without a hit: at the highest dose activity change, negative = inhibition, hits mostly inhibitors. actives 0.56% (n = 390,000); also: nearly all actives have a fitted effect of over 70% in size
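AlphaScreen: HP1-beta (50 nM) preformed 30 min with biotin-H3(1-18)K9me3 peptide (50 nM) in PBS pH 7.4, 0.01% Tween-20. Compound added for 30 min at RT, then streptavidin donor/nickel chelate acceptor beads (10 ug/mL) for 30 min.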
Starred values were filed as active, the others as inactive; ? = inconclusive; · = no result given; ! = not active in a repeat; [ ] = another dose, or the depositor's remark. Calls follow the shape of the dose curve; as a rule, active = well fitted inhibition curve with a large enough effect; inconclusive = small, poorly fitted or top-dose-only effect; inactive = no such curve, though single readings can be large or run the other way. Potency is read from the fitted curve at half-maximal effect.

SMILES	JMJD2A Tudor	L3MBTL1 block	G9a block	BAZ2B inh	HP1b binding inh
CCOc1cc(C=C2C(=O)NC(=O)NC2=O)ccc1OS(=O)(=O)c1ccccc1	79µM*	·	22µM*	-9%	11%
CN1c2ccccc2C(NCCCCCCC(=O)O)c2ccc(Cl)cc2S1(=O)=O (stereo unspecified)	·	·	-2%[12.7 µM]	·	·
CCOP(=O)(OCC)c1cccc(P(=O)(c2ccccc2)c2ccccc2)c1O	-9%	·	7%	-1%	63%
COc1ccc2o/c(=N\O)c(C(=O)Nc3ccc(C)cc3)cc2c1	-22%	-2%	50µM*	-4%	22%
O=C(O)c1ccccc1C(=O)O	-12%	6%	1%[0.501 µM]	?	97%
Cc1c(N=Nc2c(O)n(-c3ccc(Br)cc3)c(=O)[nH]c2=O)c(=O)n(-c2ccccc2)n1C	35µM*	?	·	28µM*	28%
CCOC(=O)c1ccc2c(c1)N(CC)C(=O)c1ccccc1S2	-3%	·	45µM*	-7%	24%
Cc1cc(/C=C2\C(=O)NC(=O)N(Cc3ccco3)C2=O)c(C)n1-c1ccc(O)cc1	?	40µM*	?	?	?
CCOc1ccc(N=C2SCCCN2C)cc1	?	-1%	3.5µM*	-4%	5%
CC12CCC3C(=CCc4cc(O)ccc43)C1CCC2=O (stereo unspecified)	·	·	5%[2.33 µM]	·	·
Cc1c(N=Nc2c(O)[nH]c(=O)[nH]c2=O)c(=O)n(-c2ccccc2)n1C	13µM*	-23%	?	3.2µM*	67%
Cc1ccc(C)c(N2CCN(c3ncnc4onc(C)c34)CC2)c1	-6%	·	-9%[59 µM]	17%[57.1 µM]	53%
O=C(O)c1[nH]c(=O)[nH]c(=O)c1F	7.1µM*	17%	28µM*	50µM*	-1%
COc1ccc(-c2cc(-c3ccccc3)[n+](C)c(-c3ccccc3)c2)cc1	-13%	7%	8%	0%	-16%
CCCCOP(=O)(OCCCC)C(Nc1ccc(C(=O)OCC)cc1)c1ccncc1 (stereo unspecified)	-11%	·	7%	21%	50%
COc1ccc2[nH]c3c(c2c1)CCN1C(=O)C(CC(=O)NCc2cccc(C(F)(F)F)c2)C[C@H](C(=O)N2CCCCC2)[C@@]31C (stereo partly specified)	?	-3%	·	·	-4%
CC(C)=CCC/C(C)=C/CN(CC(C)O)CC(C)O (stereo unspecified)	3.2µM*	-11%[11.4 µM]	10µM*	-4%	?
Cn1cccc1/C=C1\C(=O)NC(=O)N(Cc2ccco2)C1=O	56µM*	·	?	56µM*	45µM*
COc1ccccc1NC(=O)c1cc[n+](C)cc1	-4%	3%	35µM*	?	16%
O=C(N/N=C/c1c(O)n(CCC2=CCCCC2)c(=S)[nH]c1=O)c1ccccc1	?	6%	?	-5%	17%
C[C@H]1COC2=C1C(=O)C(=O)c1c2ccc2c1CCCC2(C)C	32µM*	?	-169%[59 µM]	14µM*	?
CCCN1CCCC2Cc3[nH]ncc3CC21 (stereo unspecified)	·	·	50µM*	·	·
CN(C(=O)Cc1ccc(Cl)c(Cl)c1)C(CN1CCCC1)c1cccc(N=C=S)c1 (stereo unspecified)	·	·	18µM*	·	·
C=C(C)[C@H]1Cc2c(ccc3c2O[C@@H]2COc4cc(OC)c(OC)cc4[C@@H]2C3=O)O1	·	·	10%[12.7 µM]	·	·
Cc1cc(C)c(C(=O)CN2CCOCC2)c(C)c1	?	1%	3.2µM*	-7%	64%
SMILES	JMJD2A Tudor	L3MBTL1 block	G9a block	BAZ2B inh	HP1b binding inh
O=C(COc1ccccc1F)N1CCN(Cc2cc(=O)n3nc(-c4ccccc4Cl)sc3n2)CC1	-16%	·	51%[59 µM]	18%	23%[57 µM]
CN1CCCC2(CCN(C(=O)Oc3ccccc3)CC2)C1	·	·	9%[12.7 µM]	·	·
Cc1nn(Cc2ccccc2)c(C)c1C=C1C(=O)NC(=S)NC1=O	89µM*	6%	8.9µM*	-7%	-26%
Cc1cccc(N2C(=O)NC(=O)/C(=C\c3cccn3-c3ccc(Cl)cc3)C2=O)c1	-10%	-6%	24%[0.501 µM]	4%	28%
COc1ccc(Cc2nccc3cc(OC)c(OC)cc23)cc1OC	-19%	-18%	5.6µM*!	?	-4%
C=CCn1c(CSc2ccccc2[N+](=O)[O-])n[nH]c1=S	8.9µM*	·	1.3µM*	40µM*	?
CCC(C)N1C(=O)/C(=C\c2cnc(N(C)C)nc2)C(=O)NC1=S (stereo unspecified)	?	-5%[11.4 µM]	7.9µM*	?	-1%
CCNC(=O)[C@H]1O[C@@H](n2cnc3c(N)ncnc32)[C@H](O)[C@@H]1O	-1%	·	7%[59 µM]	-7%	37%
COc1ccc2c(c1)CC1(CN2C)C(=O)NC(=O)N(c2ccc(F)cc2)C1=O (stereo unspecified)	-22%	-5%	20µM*	4%	55%
NC(N)=NCCCCCCCCCCN=C(N)N	·	·	-1%[59 µM]	·	·
Cc1cc(C)cc(NC(=O)CN2C(=O)CN=C(c3ccccc3)c3cc(Cl)ccc32)c1	-29%	·	?	-13%	13%
CC(C)(C)c1ccc(O)cc1	·	·	28%[59 µM]	·	·
Cc1cccc(NP(C)(=O)c2nc3c(s2)CCCC3)c1 (stereo unspecified)	-10%	-1%	?	-3%	40%
NC1CC1c1ccccc1 (stereo unspecified)	·	·	36%[59 µM]	·	·
COCOC1CCC2C3CCC4=CC(=O)CCC4=C3C=CC12C (stereo unspecified)	79µM*	·	·	·	?
Cn1c(=O)c2c(-c3ccccc3)n3c(c2n(C)c1=O)C(c1cc(Cl)ccc1O)Nc1ccccc1-3 (stereo unspecified)	-25%	·	?	-22%	17%
C=CCN	·	·	15%[59 µM]	·	·
NC(=O)CSP(=O)(c1ccccc1)c1ccccc1	-31%	0%	13µM*	-22%	18%
Cc1onc(-c2ccccc2Cl)c1C(=O)NCc1ccc2c(c1)cc(C)n2C	?	·	?	?	-9%
CC1OC(=O)C(C(C)C)NC(=O)C(C(C)C)OC(=O)C(C(C)C)NC(=O)C(C)OC(=O)C(C(C)C)NC(=O)C(C(C)C)OC(=O)C(C(C)C)NC(=O)C(C)OC(=O)C(C(C)C)NC(=O)C(C(C)C)OC(=O)C(C(C)C)NC1=O (stereo unspecified)	·	·	17%[59 µM]	·	·
C[C@H]1CC[C@@]2(NC1)O[C@@H]1C[C@H]3[C@@H]4CC[C@@H]5C[C@@H](O)CC[C@@]5(C)[C@@H]4CC[C@]3(C)[C@@H]1[C@@H]2C	·	·	4%[21.5 µM]	·	·
C=C1[C@@H]2C[C@@]3([C@H]1O)[C@H]1C[C@@H]4[C@@]5(C)CC[C@H](O)[C@]4([C@H]1N(CC)C5)[C@H]3C[C@H]2O	·	·	21%[21.5 µM]	·	·
Cn1c(O)c(C2=NN(C(=O)CCl)C(c3ccccc3)C2)c(=O)n(C)c1=O (stereo unspecified)	22µM*	-4%	32µM*	-38%	24%
CCCCNC(=O)Oc1cc(CCl)on1	·	-14%	?	-19%	·
Cc1ccc(-c2nnc(C)c(N3CCCC3)n2)cc1	16%	-11%	6%	0%	51%
O=[N+]([O-])/C=C/c1ccc2c(c1)OCO2	·	·	2.1µM*	·	·
CC(C)(O)C1C2OC(=O)C1[C@]1(O)C[C@H]3O[C@]34C(=O)O[C@H]2[C@]14C (stereo partly specified) (tested in a mixture with another compound)	·	·	22%[12.7 µM]	·	·
CN1C[C@H](CNC(=O)OCc2ccccc2)C[C@@H]2c3cccc4c3c(cn4C)C[C@H]21	?	-1%	24µM*!	45µM*	-1%

Source: PubChem
